Experimental data: PubChem BioAssay (NCI)
About 83,000 compounds went through this panel and 20% of them were active in at least one assay; those are over-represented in the sample as a whole.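 Each cell line was grown in a 96-well plate and treated with one concentration of compound for 48 hours. Values below 10 were considered active.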 Values without a mark were called inactive. Activity calls are given as the source filed them.

System: A498 renal
Assay: NCI-60 one-dose screen, 48 h (100 = growth as untreated, 0 = no growth, -100 = all killed)
Conditions: 10 µM

Compound	growth
CN1CC(CNC(=O)OCc2ccccc2)CC2c3cccc4c3c(cn4C)CC21 (configuration not stated)	57.6%
ClCCN(CCCl)c1ccc(/C=N\N=C\c2ccc(N(CCCl)CCCl)cc2)cc1	75%
COC(=O)CCC1=C(C)c2cc3[n-]c(cc4nc(cc5[n-]c(cc1n2)c(CCC(=O)OC)c5C)C=C4C)cc3C.[Cd+2]	34.4%
C=CCn1cc(C=C2C(=O)N(C)C(=O)N(C)C2=O)c2ccccc21	-90.6% (active)
CC(C)(NC(=O)O[C@@H]1CN2CCC1CC2)c1csc(-c2ccc(F)cc2)n1	90.6%
CCOC(=O)N1CC1	111%
N#CC1(C#N)C(c2ccc(N(CCCl)CCCl)cc2)OC23CCCCC2C1(C#N)C(=N)O3 (configuration not stated)	56.6%
C=CCCCN=C=S	76%
O=C(N/N=C\c1ccc(N(CCCl)CCCl)cc1)c1cccc([N+](=O)[O-])c1	118%
CNCc1cccnc1	104%
COc1ccc(N(CC(=O)NCCC[Te]c2ccccc2)C(=O)CCSC2=C(C)C(=O)c3ccccc3C2=O)cc1	-32.2% (active)

System: HL-60(TB) leukemia
Assay: as above
Conditions: 10 µM unless noted

Compound	growth
O=C(Nc1ccc(O)cc1)C(Cl)(Cl)Cl	98.5%
CCCOC(=O)N[C@H]1CCc2c(Br)c(OC)c(OC)c(OC)c2-c2ccc(SC)c(=O)cc21	-25.7% (active)
CCOC(=O)[C@@H](C)C[C@H](Cc1ccccc1)NC(=O)c1csc([C@@H](C[C@H](C(C)C)N(C)C(=O)[C@@H](NC(=O)[C@H]2CCCCN2C)C(C)(C)CC)OC(C)=O)n1	-33.4% (active)
COc1ccc(NC([Se])=NC23CC4CC(CC(C4)C2)C3)cc1	-11.8% (active)
C[C@@]12CC=C3c4nc(Nc5cccc(O)c5)sc4CC[C@]3(C)[C@H]1CC[C@]1(C)C(=O)CC[C@@H]21	46%
O=[N+]([O-])/C=C\c1ccc(Cl)c(Cl)c1	34.6%
CC(C)OC(=O)[C@H](C)NP(=O)(Oc1ccccc1)C1CCCN(O)C1=O (some centres not stated)	94.1%
COC(=O)[C@@H](C)C[C@H](Cc1ccccc1)NC(=O)c1nc([C@@H](C[C@H](C(C)C)N(C)C(=O)[C@@H](NC(=O)[C@H]2C[C@H](O)CCN2C)C(C)C)OC(C)=O)sc1C(C)C	-42.3% (active)
N#CC1C(C#N)C2CCC1C1C2N1c1ccccc1 (configuration not stated)	91.7%
CCC(C)(C)[C@H](NC(=O)[C@H]1CCCCN1C)C(=O)N(C)[C@H](C[C@@H](OC(C)=O)c1nc(C(=O)N[C@@H](Cc2ccccc2)C[C@H](C)C(=O)O)cs1)C(C)C	-8.72% (active)
C[C@]12CCc3sc(-c4ccccc4O)nc3C1=CC[C@@H]1[C@@H]2CC[C@]2(C)C(=O)CC[C@@H]12	103%
Cc1cccc(N2CCN(C(C)C#N)CC2)c1 (configuration not stated)	94.2%
O=C(Nc1ccc([N+](=O)[O-])cc1)C(Cl)(Cl)Cl	108%
COP(=S)(N1CC1)N1CC1	106%
CC(=O)OC[C@]1(C)C=C2C(=O)[C@](C)(O)C3(CC3)C(C)=C2[C@H]1O	-12.4% (active)
CS(=O)(=O)CCN1CC2CCCC(C2)C1	81.4%
CCOC(=O)[C@@H](C)C[C@H](Cc1ccccc1)NC(=O)c1csc([C@@H](C[C@H](C(C)C)N(C)C(=O)[C@@H](NC(=O)[C@H]2C[C@H](O)CCN2C)C(C)C)OC(C)=O)n1	-27.1% (active)
Cn1cc(C=O)c2nccnc21	107%
Cc1cc(N(CCCl)CCCl)ccc1C=Nc1ccccc1-c1ccccc1	48.4%
CNC(=O)Oc1ccc2c(c1)OCO2	94.3%
Cn1cccc1C1CC(=O)N(CCC[Se]C#N)C1=O (configuration not stated)	-42.8% (active)
CC1(C)[C@H](O)[C@H](F)C[C@@]2(C)Oc3ccc(C(=O)Nc4ccc5c(c4)NC(=O)C54CCN(CCCCC#N)CC4)cc3C[C@H]12	30.5%
CCOC(=O)[C@@H](C)C[C@H](Cc1ccccc1)NC(=O)c1nc([C@@H](C[C@H](C(C)C)N(C)C(=O)[C@@H](NC(=O)[C@H]2CCCCN2C)C(C)C)OC(C)=O)sc1CCOCc1ccccc1	-62.9% (active)
C[C@]12CCc3sc(-c4cccc(F)c4)nc3C1=CC[C@@H]1[C@@H]2CC[C@]2(C)C(=O)CC[C@@H]12	34.2%
COC(=O)[C@H](C[C@H](Cc1ccccc1)NC(=O)c1csc([C@@H](C[C@H](C(C)C)N(C)C(=O)[C@@H](NC(=O)[C@H]2CCCCN2C)C(C)C)OC(C)=O)n1)NC(=O)OCc1ccccc1	-30.3% [8.5 µM] (active)
C[C@]12CC[C@H]3[C@@H](C[C@@H]4SC(Nc5ccccc5)=N[C@@]45CC(O)CC[C@]35C)[C@@H]1CCC2O (some centres not stated)	15.7%
